Source: the supplement of paper PMC10849652
The full data set covers some 7,900 targets. This sample favours those with a hit. About 0.6% of all pairs of compound and target were hits. Values without a mark were called inactive.

What was measured:
Experiment in all cases: log2 fold change, soluble protein after heating vs DMSO (PISA); higher = thermal stabilisation; K562 cells, 10 uM, 30 min; active = over 0.2 and 3.5 SD of the protein, either way, in both replicates (recomputed)
[1] = compound: CC1=C(C=C(C=C1)NC(=O)C2=CC(=CC=C2)C(C)(C)C#N)NC3=CC4=C(C=C3)N=CN(C4=O)C
Summary of the method: (§1)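 Soluble protein was defined as the supernatant after 21,000xg for 90 min. It came from K562 cells at 2×10^6 cells/mL given 10 μM compound for 30 min, heated in aliquots for 3 min across 48°C-58°C, pooled, and extracted in PBS with 0.5% NP-40 at 4°C, and was quantified by TMTpro 16plex LC-MS/MS with equalised channel sums. Thermal stability against control samples, from duplicates, is reported as log2 fold change.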

[2] = compound: CC1=C(C=C(C=C1)NC(=O)C2=CC(=CC=C2)N(C)C)NC(=O)C3=CC=C(C=C3)O
Summary of the method: as §1

[3] = compound: CC1=CC=C(C=C1)SC2=C3C=C(SC3=CN=C2)C(=O)N
Summary of the method: as §1

[4] = compound: CC1=NC(=CC=C1)C2=C(N=C(N2)C(C)(C)C)C3=CC4=NC=CN=C4C=C3
Summary of the method: as §1

[5] = compound: CCCCN(Cc1ccc(C(=O)NO)cc1)C(=O)Nc1ccccc1 [Nexturastat A]
Summary of the method: as §1

[6] = compound: CCCS(=O)(=O)Nc1ccc(F)c(C(=O)c2c[nH]c3ncc(-c4ccc(Cl)cc4)cc23)c1F [vemurafenib]
Summary of the method: as §1

[7] = compound: CCCS(=O)(=O)Nc1ccc(F)c(C(=O)c2c[nH]c3ncc(Cl)cc23)c1F
Summary of the method: as §1

[8] = compound: CCCc1cc(C)[nH]c(=O)c1CNC(=O)c1cc(-c2ccnc(N3CCN(C)CC3)c2)cc2c1cnn2C(C)C
Summary of the method: as §1

[9] = compound: CCN(CC)Cc1ccc2cc(COC(=O)Nc3ccc(C(=O)NO)cc3)ccc2c1 [givinostat]
Summary of the method: as §1

[10] = compound: CCN(CCCOc1ccc2c(Nc3cc(CC(=O)Nc4cccc(F)c4)[nH]n3)ncnc2c1)CCOP(=O)(O)O [barasertib]
Summary of the method: as §1

[11] = compound: CC[C@@H]1C(=O)N(C)c2cnc(Nc3ccc(C(=O)NC4CCN(C)CC4)cc3OC)nc2N1C1CCCC1
Summary of the method: as §1

[12] = compound: CC[C@@H]1C(=O)N(C)c2cnc(Nc3ccc(C(=O)N[C@H]4CC[C@H](N5CCN(CC6CC6)CC5)CC4)cc3OC)nc2N1C(C)C [volasertib]
Summary of the method: as §1

[13] = compound: CC[C@H](C)N1C=C(C2=C(C=C(C=C21)C3=CN=C(C=C3)N4CCNCC4)C(=O)NCC5=C(C=C(NC5=O)C)C)C
Summary of the method: as §1

[14] = compound: CC[C@H](C)[C@@H](C(=O)N[C@@H]([C@@H](C)O)C(=O)N[C@@H](CC(C)C)C(=O)[C@]1(CO1)C)NC(=O)[C@H]([C@@H](C)CC)N(C)C(=O)C [epoxomicin]
Summary of the method: as §1

[15] = compound: CCn1c(C(=O)N(C2CC2)C2CC2)cc2c3c(ncn3C)c(Nc3cc(C)n(C)n3)nc21
Summary of the method: as §1

[16] = compound: CCn1cc(-c2ccnc3[nH]c(-c4cccc(CN(C)C)c4)cc23)c(-c2ccc(NC(=O)N(C)C)cc2)n1
Summary of the method: as §1

[17] = compound: CN(C)CC(=O)Nc1ccc2[nH]c(=O)c3ccccc3c2c1
Summary of the method: as §1

[18] = compound: CN(CCOC1=CC=C(C=C1)C[C@H]2C(=O)NC(=O)S2)C3=CC=CC=N3 (racemic) [rosiglitazone]
Summary of the method: as §1

[19] = compound: CN1C2=C(C3=C1C(=O)N(N=C3)CC4=CC(=CC=C4)N)SC(=C2)S(=O)C
Summary of the method: as §1

[20] = compound: CN1CCC(CNc2ccc3ncc(-c4cccc(OC(F)(F)F)c4)n3n2)CC1
Summary of the method: as §1

UniProt Q92522, sequence (Q92522 whole entry, looked up): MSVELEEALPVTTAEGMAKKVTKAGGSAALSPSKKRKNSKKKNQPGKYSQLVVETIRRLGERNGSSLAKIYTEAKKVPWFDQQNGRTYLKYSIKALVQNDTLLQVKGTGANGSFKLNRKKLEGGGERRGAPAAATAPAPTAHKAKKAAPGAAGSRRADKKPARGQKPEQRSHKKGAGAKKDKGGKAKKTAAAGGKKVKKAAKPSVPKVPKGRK
UniProt O95363, sequence (O95363 whole entry, looked up): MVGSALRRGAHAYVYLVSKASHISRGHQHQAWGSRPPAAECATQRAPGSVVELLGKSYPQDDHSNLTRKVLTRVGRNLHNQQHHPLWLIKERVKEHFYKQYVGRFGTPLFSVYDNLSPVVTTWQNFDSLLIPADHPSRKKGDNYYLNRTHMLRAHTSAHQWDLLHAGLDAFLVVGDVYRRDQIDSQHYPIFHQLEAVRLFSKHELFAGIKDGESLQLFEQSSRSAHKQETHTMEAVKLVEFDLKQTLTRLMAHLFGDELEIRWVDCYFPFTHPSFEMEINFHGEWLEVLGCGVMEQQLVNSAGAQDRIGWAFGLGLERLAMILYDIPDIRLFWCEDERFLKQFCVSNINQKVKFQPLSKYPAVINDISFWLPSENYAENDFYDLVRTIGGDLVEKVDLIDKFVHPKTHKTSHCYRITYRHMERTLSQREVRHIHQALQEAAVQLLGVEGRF
UniProt Q8IWJ2, sequence (Q8IWJ2 whole entry, looked up): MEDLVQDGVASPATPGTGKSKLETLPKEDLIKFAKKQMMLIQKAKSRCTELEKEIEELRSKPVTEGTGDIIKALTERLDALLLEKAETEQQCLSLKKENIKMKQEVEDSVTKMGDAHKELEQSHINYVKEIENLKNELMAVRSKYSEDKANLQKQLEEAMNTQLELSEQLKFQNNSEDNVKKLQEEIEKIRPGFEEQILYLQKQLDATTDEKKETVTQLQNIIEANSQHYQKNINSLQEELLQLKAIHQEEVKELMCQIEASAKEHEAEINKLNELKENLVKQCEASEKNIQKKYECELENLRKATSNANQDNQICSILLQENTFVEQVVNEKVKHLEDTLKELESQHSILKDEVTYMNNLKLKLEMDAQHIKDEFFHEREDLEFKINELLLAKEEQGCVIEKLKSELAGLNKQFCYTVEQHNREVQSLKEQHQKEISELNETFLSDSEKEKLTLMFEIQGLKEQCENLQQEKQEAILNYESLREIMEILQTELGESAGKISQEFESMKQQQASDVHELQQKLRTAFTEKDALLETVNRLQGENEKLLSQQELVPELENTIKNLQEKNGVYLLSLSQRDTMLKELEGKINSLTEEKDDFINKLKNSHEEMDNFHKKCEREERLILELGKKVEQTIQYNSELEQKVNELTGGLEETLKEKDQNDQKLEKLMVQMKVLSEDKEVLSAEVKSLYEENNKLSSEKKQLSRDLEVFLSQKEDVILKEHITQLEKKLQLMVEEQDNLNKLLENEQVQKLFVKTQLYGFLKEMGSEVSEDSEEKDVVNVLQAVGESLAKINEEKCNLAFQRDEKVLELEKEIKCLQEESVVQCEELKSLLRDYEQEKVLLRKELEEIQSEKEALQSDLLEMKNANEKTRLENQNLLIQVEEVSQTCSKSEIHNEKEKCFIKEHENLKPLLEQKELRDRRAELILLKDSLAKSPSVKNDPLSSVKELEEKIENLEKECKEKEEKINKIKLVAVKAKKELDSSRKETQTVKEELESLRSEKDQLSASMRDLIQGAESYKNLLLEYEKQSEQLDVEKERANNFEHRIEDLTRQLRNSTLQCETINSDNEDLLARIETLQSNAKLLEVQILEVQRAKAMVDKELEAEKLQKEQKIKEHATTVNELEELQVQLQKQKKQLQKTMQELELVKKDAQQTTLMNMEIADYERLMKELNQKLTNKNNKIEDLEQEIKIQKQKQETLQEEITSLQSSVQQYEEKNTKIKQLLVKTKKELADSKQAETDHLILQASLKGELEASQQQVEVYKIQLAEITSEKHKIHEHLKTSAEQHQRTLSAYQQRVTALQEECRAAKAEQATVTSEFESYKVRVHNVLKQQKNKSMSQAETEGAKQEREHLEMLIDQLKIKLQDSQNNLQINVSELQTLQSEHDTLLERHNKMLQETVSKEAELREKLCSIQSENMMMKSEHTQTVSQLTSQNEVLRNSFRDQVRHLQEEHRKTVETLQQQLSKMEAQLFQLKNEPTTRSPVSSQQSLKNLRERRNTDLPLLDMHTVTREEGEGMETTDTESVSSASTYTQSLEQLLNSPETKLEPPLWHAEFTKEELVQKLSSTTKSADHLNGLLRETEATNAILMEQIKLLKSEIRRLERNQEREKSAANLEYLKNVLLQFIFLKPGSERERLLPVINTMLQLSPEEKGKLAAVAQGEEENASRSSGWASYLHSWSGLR
UniProt P69905, sequence (P69905 whole entry, looked up): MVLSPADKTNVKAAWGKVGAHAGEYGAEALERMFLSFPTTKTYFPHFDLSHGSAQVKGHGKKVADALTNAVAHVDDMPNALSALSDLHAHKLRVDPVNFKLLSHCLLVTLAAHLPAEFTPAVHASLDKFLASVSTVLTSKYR
UniProt P07686, sequence (P07686 whole entry, looked up): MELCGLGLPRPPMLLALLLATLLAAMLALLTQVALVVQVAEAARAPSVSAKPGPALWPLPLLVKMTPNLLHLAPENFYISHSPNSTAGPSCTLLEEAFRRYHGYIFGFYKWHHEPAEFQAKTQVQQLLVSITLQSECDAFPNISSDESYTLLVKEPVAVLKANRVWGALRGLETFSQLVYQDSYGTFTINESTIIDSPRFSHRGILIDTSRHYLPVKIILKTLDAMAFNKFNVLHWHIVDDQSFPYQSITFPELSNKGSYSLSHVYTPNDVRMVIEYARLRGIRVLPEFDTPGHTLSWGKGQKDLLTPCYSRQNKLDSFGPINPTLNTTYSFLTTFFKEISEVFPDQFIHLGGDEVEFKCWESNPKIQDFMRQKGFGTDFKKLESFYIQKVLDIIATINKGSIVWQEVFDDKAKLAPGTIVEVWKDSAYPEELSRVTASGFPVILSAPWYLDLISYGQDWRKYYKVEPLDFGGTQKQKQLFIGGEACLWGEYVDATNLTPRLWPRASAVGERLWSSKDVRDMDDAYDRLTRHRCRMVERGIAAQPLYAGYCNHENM
UniProt P22087, sequence (P22087 whole entry, looked up): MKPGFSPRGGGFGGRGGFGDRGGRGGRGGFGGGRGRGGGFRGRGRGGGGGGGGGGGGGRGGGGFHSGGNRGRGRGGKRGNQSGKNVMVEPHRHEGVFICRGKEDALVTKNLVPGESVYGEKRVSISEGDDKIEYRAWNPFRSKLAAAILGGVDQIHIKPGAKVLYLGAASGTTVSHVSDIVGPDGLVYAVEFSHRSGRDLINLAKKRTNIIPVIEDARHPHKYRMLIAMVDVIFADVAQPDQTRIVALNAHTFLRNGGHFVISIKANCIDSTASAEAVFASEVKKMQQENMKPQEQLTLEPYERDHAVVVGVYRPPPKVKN
UniProt Q10471, sequence (Q10471 whole entry, looked up): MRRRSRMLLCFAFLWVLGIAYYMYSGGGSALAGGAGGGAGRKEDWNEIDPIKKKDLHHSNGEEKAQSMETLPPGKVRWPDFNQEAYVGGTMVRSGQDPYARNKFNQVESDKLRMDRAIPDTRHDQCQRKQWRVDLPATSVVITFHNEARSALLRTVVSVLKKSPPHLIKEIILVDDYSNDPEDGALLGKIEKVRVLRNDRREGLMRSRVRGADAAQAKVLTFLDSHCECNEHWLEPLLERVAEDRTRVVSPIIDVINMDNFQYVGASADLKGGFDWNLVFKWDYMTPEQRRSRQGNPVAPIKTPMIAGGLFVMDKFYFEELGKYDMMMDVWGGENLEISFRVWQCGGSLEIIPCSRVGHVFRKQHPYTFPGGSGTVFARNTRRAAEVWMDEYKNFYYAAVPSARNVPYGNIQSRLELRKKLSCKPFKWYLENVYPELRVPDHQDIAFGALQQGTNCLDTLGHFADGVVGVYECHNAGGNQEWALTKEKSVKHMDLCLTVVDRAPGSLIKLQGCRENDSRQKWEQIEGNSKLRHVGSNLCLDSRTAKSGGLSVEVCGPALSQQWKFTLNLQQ
UniProt Q86UX7, sequence (Q86UX7 whole entry, looked up): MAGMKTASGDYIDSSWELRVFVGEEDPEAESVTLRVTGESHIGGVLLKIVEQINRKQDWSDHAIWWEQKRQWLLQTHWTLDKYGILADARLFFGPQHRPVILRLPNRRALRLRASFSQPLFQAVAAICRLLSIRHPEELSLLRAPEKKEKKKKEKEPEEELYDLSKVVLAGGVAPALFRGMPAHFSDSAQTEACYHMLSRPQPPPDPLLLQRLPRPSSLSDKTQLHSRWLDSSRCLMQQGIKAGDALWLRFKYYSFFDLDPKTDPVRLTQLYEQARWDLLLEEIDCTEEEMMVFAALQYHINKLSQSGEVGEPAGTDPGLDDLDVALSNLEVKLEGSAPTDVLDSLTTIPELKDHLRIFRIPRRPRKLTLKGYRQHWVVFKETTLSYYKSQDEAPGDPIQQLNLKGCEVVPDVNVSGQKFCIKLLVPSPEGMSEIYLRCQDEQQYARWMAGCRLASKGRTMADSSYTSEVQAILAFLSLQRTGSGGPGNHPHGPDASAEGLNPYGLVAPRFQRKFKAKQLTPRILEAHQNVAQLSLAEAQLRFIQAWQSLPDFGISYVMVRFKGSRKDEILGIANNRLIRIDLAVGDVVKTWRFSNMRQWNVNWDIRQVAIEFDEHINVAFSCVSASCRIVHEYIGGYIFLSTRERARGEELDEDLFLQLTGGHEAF
UniProt Q03013, sequence (Q03013 whole entry, looked up): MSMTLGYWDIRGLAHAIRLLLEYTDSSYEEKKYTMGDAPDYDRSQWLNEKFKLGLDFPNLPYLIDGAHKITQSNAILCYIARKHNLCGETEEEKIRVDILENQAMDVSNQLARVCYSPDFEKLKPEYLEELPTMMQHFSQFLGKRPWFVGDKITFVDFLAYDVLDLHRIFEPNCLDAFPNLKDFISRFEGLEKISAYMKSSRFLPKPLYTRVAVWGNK

Target | log2 fold change [1] | log2 fold change [2] | log2 fold change [3] | log2 fold change [4] | log2 fold change [5] | log2 fold change [6] | log2 fold change [7] | log2 fold change [8] | log2 fold change [9] | log2 fold change [10] | log2 fold change [11] | log2 fold change [12] | log2 fold change [13] | log2 fold change [14] | log2 fold change [15] | log2 fold change [16] | log2 fold change [17] | log2 fold change [18] | log2 fold change [19] | log2 fold change [20]
GAPVD1 isoform 6 (UniProt Q14C86) | 0.004 | -0.041 | 0.046 | 0.019 | 0.025 | 0.007 | 0.13 | 0.047 | 0.047 | 0.034 | -0.12 | -0.585 (active) | 0.034 | -0.015 | -0.061 | -0.016 | 0.038 | 0.034 | 0.083 | -0.197
HHEX (UniProt Q03014) | -0.03 | 0.045 | -0.009 | -0.055 | 0.05 | -0.081 | 0 | 0.026 | -0.026 | -0.003 | 0.027 | 0.07 | 0.053 | 0.164 | 0.019 | 0.05 | 0.234 | -0.029 | 0.117 | -0.023
GLRX3 (UniProt O76003) | 0.007 | -0.033 | 0.02 | 0.028 | -0.049 | 0.024 | 0.139 | 0.014 | 0.01 | 0.054 | -0.164 | -0.331 (active) | 0.066 | 0.018 | 0.027 | -0.025 | -0.011 | 0.014 | -0.03 | -0.03
FUBP3 (UniProt Q96I24) | 0.021 | -0.018 | 0.01 | 0.122 | -0.114 | 0.035 | 0.018 | -0.059 | -0.023 | -0.012 | 0.061 | -0.251 (active) | 0.045 | 0.021 | 0.025 | 0.064 | -0.028 | 0.016 | 0.02 | 0.059
FERMT3 (UniProt Q86UX7) | 0.019 | -0.024 | 0.037 | 0.054 | -0.013 | 0.036 | 0.083 | 0.03 | 0.048 | 0.019 | -0.07 | -0.262 (active) | 0.053 | 0.019 | -0.018 | -0.04 | 0.045 | 0.059 | -0.021 | -0.149
GNS (UniProt P15586) | -0.021 | 0.112 | 0.044 | 0.026 | -0.03 | 0.023 | -0.005 | 0.003 | 0.011 | -0.004 | -0.272 (active) | -0.181 | -0.045 | -0.012 | 0.018 | -0.003 | -0.007 | -0.005 | -0.016 | -0.408 (active)
FBL (UniProt P22087) | -0.039 | 0.062 | -0.146 | -0.077 | 0.243 | -0.11 | -0.058 | 0.165 | 0.138 | -0.106 | 0.283 | 0.151 | -0.034 | -0.396 | -0.106 | 0.184 | -0.143 | -0.144 | 0.359 | 0.34
FARS2 (UniProt O95363) | 0.012 | -0.015 | -0.032 | 0.078 | 0.044 | 0.032 | 0.01 | -0.087 | -0.019 | 0.035 | 0.01 | -0.172 | 0.109 | -0.034 | 0.036 | -0.052 | -0.036 | 0.086 | -0.002 | -0.319 (active)
H1FX (UniProt Q92522) | 0.081 | -0.059 | -0.106 | -0.222 | 0.278 | -0.083 | -0.077 | 0.176 | -0.034 | -0.129 | 0.166 | 0.415 | -0.003 | -0.201 | -0.026 | 0.041 | -0.115 | -0.156 | 0.287 | 0.129
HEXB (UniProt P07686) | 0 | 0.029 | 0.028 | 0.022 | -0.078 | -0.003 | -0.001 | -0.019 | -0.016 | -0.015 | -0.426 (active) | -0.396 (active) | -0.013 | -0.006 | 0.031 | 0.019 | 0 | -0.008 | -0.047 | -0.563 (active)
GUSB (UniProt P08236) | -0.013 | -0.014 | -0.027 | -0.073 | 0.277 | 0.06 | 0.03 | -0.038 | -0.501 (active) | -0.048 | -0.104 | 0.067 | 0.354 | -0.053 | -0.151 | -0.026 | -0.001 | -0.041 | -0.028 | 0.001
GPAT4 (UniProt Q86UL3) | 0.05 | -0.004 | 0.014 | -0.004 | -0.004 | 0.036 | 0.027 | 0.019 | -0.024 | 0.027 | -0.042 | -0.046 | -0.036 | 0.063 | -0.01 | -0.039 | 0.029 | 0.008 | -0.063 | 0.143
HBA1 (UniProt P69905) | 0.021 | -0.068 | 0.071 | 0.018 | 0.015 | 0.137 | 0.037 | -0.038 | -0.061 | 0.072 | 0.049 | -0.059 | -0.038 | 0.316 | 0.078 | -0.076 | 0.012 | 0.022 | -0.044 | 0.153
GSTM4 (UniProt Q03013) | 0.106 | 0.128 | -0.041 | 0.015 | -0.117 | 0.126 | -0.058 | -0.105 | 0.001 | -0.164 | 0.202 | 0.095 | 0.039 | -0.009 | 0.036 | -0.063 | 0.025 | -0.24 | -0.054 | -0.182
GCC2 (UniProt Q8IWJ2) | -0.004 | -0.012 | -0.016 | -0.031 | 0.322 (active) | 0.025 | 0.01 | 0.073 | 0.05 | -0.037 | 0.094 | -0.116 | 0.053 | -0.005 | 0.038 | 0.013 | 0.026 | -0.01 | 0.196 | 0.031
GALNT2 (UniProt Q10471) | -0.003 | -0.035 | 0.016 | 0.038 | -0.032 | 0 | 0.04 | 0.03 | -0.005 | 0.011 | -0.082 | -0.377 (active) | 0.027 | -0.004 | 0.003 | -0.034 | -0.021 | 0.027 | -0.079 | -0.077
